A short description of assay [1]: NCI Yeast Anticancer Drug Screen. Data for the rad50 strain (AID 155).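 Also: 0% = growth of vehicle-only cultures of the same strain.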 As to conditions: S. cerevisiae rad50 strain growth inhibition, stronger effect = higher value. The method, boiled down: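 DNA repair mutant yeast, compound exposure, growth read-out; inhibition is taken relative to vehicle.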
A short description of assay [2]: NCI Yeast Anticancer Drug Screen. Data for the mec2-1 strain (AID 157). The conditions noted are these: S. cerevisiae mec2-1 strain, stronger effect = higher value. Put shortly: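 Strain: mec2-1 (DNA repair/cell cycle alteration). Compound exposure, then growth measured; inhibition expressed relative to vehicle.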
Assay [3] is described as follows: NCI Yeast Anticancer Drug Screen. Data for the sgs1 mgt1 strain (AID 161).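 Also: 0% = growth of cultures given vehicle only.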 The conditions noted are these: S. cerevisiae sgs1 mgt1 strain, stronger effect = higher value. The method, boiled down:
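Inhibition of yeast growth, normalised to vehicle-treated controls, is reported for a strain bearing genetic alterations in DNA damage repair.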

Assay [4] in a line: NCI Yeast Anticancer Drug Screen. Data for the cln2 rad14 strain (AID 165).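 Also: 0% = growth equal to vehicle treated cultures.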 The conditions noted are these: S. cerevisiae cln2 rad14 strain, stronger effect = higher value. Put shortly:
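Compounds are applied to the cln2 rad14 yeast strain, and growth is then compared with that of vehicle-treated cultures to give inhibition.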

A short description of assay [5]: NCI Yeast Anticancer Drug Screen. Data for the bub3 strain (AID 167). As to conditions: S. cerevisiae bub3 mutant strain, stronger effect = higher value. The method, boiled down: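 In this screen, a yeast mutant lacking normal mitotic checkpoint function is challenged with compound. Relative growth versus vehicle gives the inhibition value.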
Assay [6] is described as follows: NCI Yeast Anticancer Drug Screen. Data for the mlh1 rad18 strain (AID 175). The conditions noted are these: S. cerevisiae mlh1 rad18 strain growth inhibition, stronger effect = higher value. The method, boiled down: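 Read-out is yeast growth inhibition, calculated against vehicle-only controls. The compound was applied to a strain engineered with DNA damage repair alterations.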

[7] abbreviates: at 5.0 µM (retest, dose inferred, filed as 0.5).
The mark [8] stands for this setting: at 50.0 µM (retest, dose inferred, filed as 5.0).

About 79,000 compounds went through this panel and 15% of them were active in at least one assay; those are over-represented in the sample as a whole. Unmarked numbers belong to inactive results. Calls of active or inactive are those of the source. Rule as the data show it: active = growth inhibition above about 70%; inactive = the rest.

Regarding `Oc1cc2ccccc2c2c1ccc1ccccc12`, the growth inhibition in assay [1] (setting [7]) is -142%; in assay [1] (setting [8]), 90% (active); in assay [1] (at 50.0 µM) it was 84.5% (active); in assay [2] (setting [7]) it was -35%; in assay [2] (setting [8]), 97% (active); in assay [2] (at 50.0 µM), 77.8% (active). Moreover, the growth inhibition was -52% in assay [3] (setting [7]); 95% (active) in assay [3] (setting [8]); 86.7% (active) in assay [3] (at 50.0 µM); -55% in assay [4] (setting [7]); 95% (active) in assay [4] (setting [8]); 67.8% in assay [4] (at 50.0 µM). Further, the growth inhibition in assay [5] (setting [7]) was -55%; in assay [5] (setting [8]), 94% (active); in assay [5] (at 50.0 µM), 84% (active); in assay [6] (setting [7]), -94%; in assay [6] (setting [8]), 92% (active); in assay [6] (at 50.0 µM), 77.3% (active).

On to `CCOC(=O)C(=O)NNc1ccccc1`, for which the growth inhibition was 22% in assay [1] (setting [7]); 89% (active) in assay [1] (setting [8]); 97.8% (active) in assay [1] (at 50.0 µM); 3% in assay [2] (setting [7]); 82% (active) in assay [2] (setting [8]); 94.8% (active) in assay [2] (at 50.0 µM). Besides, the growth inhibition is 13% in assay [3] (setting [7]); 61% in assay [3] (setting [8]); 98.7% (active) in assay [3] (at 50.0 µM); -1% in assay [4] (setting [7]); 57% in assay [4] (setting [8]); 92.7% (active) in assay [4] (at 50.0 µM). In addition, the growth inhibition in assay [5] (setting [7]) is 17%; in assay [5] (setting [8]), 96% (active); in assay [5] (at 50.0 µM) it was 97.5% (active); in assay [6] (setting [7]), 31%; in assay [6] (setting [8]), 95% (active); in assay [6] (at 50.0 µM) it was 98.9% (active).

For the compound `O=C(/C(=C\c1ccccc1)c1ccccc1)c1ccc(Br)cc1`, the growth inhibition is 7% in assay [1] (setting [7]); -9% in assay [1] (setting [8]); 10.2% in assay [1] (at 50.0 µM); 3% in assay [2] (setting [7]); 4% in assay [2] (setting [8]); -16.2% in assay [2] (at 50.0 µM). Moreover, the growth inhibition in assay [3] (setting [7]) is 4%; in assay [3] (setting [8]) it was 5%; in assay [3] (at 50.0 µM), 24.6%; in assay [4] (setting [7]), 0%; in assay [4] (setting [8]) it was -8%; in assay [4] (at 50.0 µM) it was 47.1%. Moreover, the growth inhibition in assay [5] (setting [7]) was 1%; in assay [5] (setting [8]), 9%; in assay [5] (at 50.0 µM), 11.8%; in assay [6] (setting [7]), -8%; in assay [6] (setting [8]) it was 2%; in assay [6] (at 50.0 µM) it was 17.4%.

`O=C(Nc1ccc2c(c1)Cc1cc([N+](=O)[O-])c(F)cc1-2)C(F)(F)F`: the growth inhibition is 13% in assay [1] (setting [7]); 4% in assay [1] (setting [8]); 5.25% in assay [1] (at 50.0 µM); 1% in assay [2] (setting [7]); 2% in assay [2] (setting [8]); 49.2% in assay [2] (at 50.0 µM). In addition, the growth inhibition is 3% in assay [3] (setting [7]); -20% in assay [3] (setting [8]); 6.55% in assay [3] (at 50.0 µM); 0% in assay [4] (setting [7]); 7% in assay [4] (setting [8]); -2.1% in assay [4] (at 50.0 µM). Further, the growth inhibition in assay [5] (setting [7]) was -3%; in assay [5] (setting [8]) it was 0%; in assay [5] (at 50.0 µM) it was -4.35%; in assay [6] (setting [7]), 3%; in assay [6] (setting [8]), 3%; in assay [6] (at 50.0 µM) it was 28.5%.

For `O=C(C[P+](c1ccccc1)(c1ccccc1)c1ccccc1)c1ccc(Br)cc1`, the growth inhibition in assay [1] (setting [7]) was 67%; in assay [1] (setting [8]), 96% (active); in assay [1] (at 50.0 µM) it was 98.8% (active); in assay [2] (setting [7]) it was 53%; in assay [2] (setting [8]), 98% (active); in assay [2] (at 50.0 µM) it was 97.4% (active). For the same compound, the growth inhibition was 82% (active) in assay [3] (setting [7]); 99% (active) in assay [3] (setting [8]); 96.8% (active) in assay [3] (at 50.0 µM); 22% in assay [4] (setting [7]); 96% (active) in assay [4] (setting [8]); 95.9% (active) in assay [4] (at 50.0 µM). The growth inhibition in assay [5] (setting [7]) is 62%; in assay [5] (setting [8]) it was 97% (active); in assay [5] (at 50.0 µM), 97.7% (active); in assay [6] (setting [7]) it was 69%; in assay [6] (setting [8]), 97% (active); in assay [6] (at 50.0 µM), 96% (active).

For `COC(=O)C1(C)CCCC2(C)C3CC(=O)C(C(C)C)=CC3(O)CCC12` (stereo not drawn), the growth inhibition in assay [1] (setting [7]) is 7%; in assay [1] (setting [8]), 8%; in assay [1] (at 50.0 µM), 10.7%; in assay [2] (setting [7]), -1%; in assay [2] (setting [8]), -3%; in assay [2] (at 50.0 µM) it was -3.25%. In addition, the growth inhibition in assay [3] (setting [7]) is 4%; in assay [3] (setting [8]), -15%; in assay [3] (at 50.0 µM), 3.1%; in assay [4] (setting [7]) it was -75%; in assay [4] (setting [8]), -27%; in assay [4] (at 50.0 µM) it was 13.7%. Further, the growth inhibition is 5% in assay [5] (setting [7]); 2% in assay [5] (setting [8]); 0.8% in assay [5] (at 50.0 µM); 15% in assay [6] (setting [7]); 19% in assay [6] (setting [8]); -5.95% in assay [6] (at 50.0 µM).

Turning to `C[C@H](CCC1=NCCN1)[C@H]1CC[C@H]2[C@@H]3[C@H](O)C[C@@H]4C[C@H](O)CC[C@]4(C)[C@H]3CC[C@]12C`, the growth inhibition in assay [1] (setting [7]) was -19%; in assay [1] (setting [8]), 99% (active); in assay [1] (at 50.0 µM) it was 91.5% (active); in assay [2] (setting [7]) it was -2%; in assay [2] (setting [8]), 100% (active); in assay [2] (at 50.0 µM), 93% (active). Also, the growth inhibition is 3% in assay [3] (setting [7]); 100% (active) in assay [3] (setting [8]); 91.7% (active) in assay [3] (at 50.0 µM); -6% in assay [4] (setting [7]); 99% (active) in assay [4] (setting [8]); 91% (active) in assay [4] (at 50.0 µM). Further, the growth inhibition in assay [5] (setting [7]) is 0%; in assay [5] (setting [8]), 99% (active); in assay [5] (at 50.0 µM), 91.6% (active); in assay [6] (setting [7]), 4%; in assay [6] (setting [8]), 99% (active); in assay [6] (at 50.0 µM), 91% (active).

As for `COC(=O)c1cc(-c2ccc(C)cc2)c2c(=O)n(-c3ccccc3)[nH]c2n1`, the growth inhibition in assay [1] (setting [7]) is 8%; in assay [1] (setting [8]), 75% (active); in assay [1] (at 50.0 µM), 72.9% (active); in assay [2] (setting [7]), 5%; in assay [2] (setting [8]) it was 71% (active); in assay [2] (at 50.0 µM), 94.9% (active). Moreover, the growth inhibition in assay [3] (setting [7]) was -7%; in assay [3] (setting [8]) it was 51%; in assay [3] (at 50.0 µM) it was 51.1%; in assay [4] (setting [7]) it was 11%; in assay [4] (setting [8]), 87% (active); in assay [4] (at 50.0 µM) it was 94.8% (active). Also, the growth inhibition was 4% in assay [5] (setting [7]); 69% in assay [5] (setting [8]); 92.8% (active) in assay [5] (at 50.0 µM); -3% in assay [6] (setting [7]); 85% (active) in assay [6] (setting [8]); 85.9% (active) in assay [6] (at 50.0 µM).

Consider `O=C(O)c1cc2ccc(Cl)cc2c2c1C(=O)c1cc(Cl)ccc1-2`, for which the growth inhibition in assay [1] (setting [7]) was 12%; in assay [1] (setting [8]) it was 50%; in assay [1] (at 50.0 µM) it was 90.3% (active); in assay [2] (setting [7]), 0%; in assay [2] (setting [8]), 33%; in assay [2] (at 50.0 µM) it was 57.5%. Besides, the growth inhibition in assay [3] (setting [7]) is -2%; in assay [3] (setting [8]), 35%; in assay [3] (at 50.0 µM) it was 82.5% (active); in assay [4] (setting [7]), -3%; in assay [4] (setting [8]) it was 39%; in assay [4] (at 50.0 µM) it was 77.3% (active). Also, the growth inhibition in assay [5] (setting [7]) is -2%; in assay [5] (setting [8]) it was 33%; in assay [5] (at 50.0 µM) it was 82% (active); in assay [6] (setting [7]), -4%; in assay [6] (setting [8]), 46%; in assay [6] (at 50.0 µM) it was 84.5% (active).

In the case of `CN(NC(=O)/C(=C/c1ccc2c(c1)OCO2)NC(=O)c1ccccc1)c1ccnc2cc(Cl)ccc12`, the growth inhibition was -7% in assay [1] (setting [7]); -10% in assay [1] (setting [8]); 89.7% (active) in assay [1] (at 50.0 µM); -15% in assay [2] (setting [7]); -2% in assay [2] (setting [8]); 46% in assay [2] (at 50.0 µM). For the same compound, the growth inhibition was -9% in assay [3] (setting [7]); -15% in assay [3] (setting [8]); 78% (active) in assay [3] (at 50.0 µM); 22% in assay [4] (setting [7]); 11% in assay [4] (setting [8]); 55.6% in assay [4] (at 50.0 µM). The growth inhibition in assay [5] (setting [7]) is 8%; in assay [5] (setting [8]), 33%; in assay [5] (at 50.0 µM), 72.2% (active); in assay [6] (setting [7]), 10%; in assay [6] (setting [8]), 11%; in assay [6] (at 50.0 µM), 87.7% (active).

In the case of `CCCC1=C(c2ccccc2)C(O)(c2ccccc2)C(CCC)C1=O` (stereo not drawn), the growth inhibition in assay [1] (setting [7]) is 0%; in assay [1] (setting [8]), 46%; in assay [1] (at 50.0 µM), 97.8% (active); in assay [2] (setting [7]), 4%; in assay [2] (setting [8]), 47%; in assay [2] (at 50.0 µM) it was 96.4% (active). In addition, the growth inhibition is 0% in assay [3] (setting [7]); 37% in assay [3] (setting [8]); 96.2% (active) in assay [3] (at 50.0 µM); -9% in assay [4] (setting [7]); 19% in assay [4] (setting [8]); 95.3% (active) in assay [4] (at 50.0 µM). Besides, the growth inhibition in assay [5] (setting [7]) is -3%; in assay [5] (setting [8]), 69%; in assay [5] (at 50.0 µM), 93.3% (active); in assay [6] (setting [7]) it was 4%; in assay [6] (setting [8]), 47%; in assay [6] (at 50.0 µM) it was 95.8% (active).
